# ROMK mod: ROMK potassium channel modulators, primary screen, cell-based, thallium flux, MLSMR library; 130,000 compounds, 2% hits; B-score at 10 µM; ATP-sensitive inward rectifier potassium channel 1 (Homo sapiens), P48048; Tet-inducible ROMK, thallium flux fluorescence; actives lie on both sides; AID 1918, 2009;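 active = signal ratio slope over the read window, or its plate-corrected B-score, at least 3 SD from the plate mean, either direction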;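 also: B-score of the F/F0 ratio slope over 7 to 12 s after thallium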
# S1P3 antag: S1P3 receptor antagonists, primary screen, cell-based | CHO S1P3 NFAT-BLA reporter, FRET fluorescence, antagonist mode | Sphingosine 1-phosphate receptor 3 (Homo sapiens), Q99500 | AID 485, 2006 | 170,000 compounds, 0.27% hits | inhibition, % at 4.98 µM;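 active = inhibition above the plate cutoff, the mean inhibition of test wells on that plate plus 3 SD, cut at about 28% in these data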;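 also: cells challenged with S1P at its EC80 of 0.8 µM; blue over green emission ratio from cleaved BLA substrate after 4 h stimulation; 0% = S1P-stimulated wells and 100% = unstimulated DMSO-only wells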
# Target sequence (Q99500 whole entry, looked up): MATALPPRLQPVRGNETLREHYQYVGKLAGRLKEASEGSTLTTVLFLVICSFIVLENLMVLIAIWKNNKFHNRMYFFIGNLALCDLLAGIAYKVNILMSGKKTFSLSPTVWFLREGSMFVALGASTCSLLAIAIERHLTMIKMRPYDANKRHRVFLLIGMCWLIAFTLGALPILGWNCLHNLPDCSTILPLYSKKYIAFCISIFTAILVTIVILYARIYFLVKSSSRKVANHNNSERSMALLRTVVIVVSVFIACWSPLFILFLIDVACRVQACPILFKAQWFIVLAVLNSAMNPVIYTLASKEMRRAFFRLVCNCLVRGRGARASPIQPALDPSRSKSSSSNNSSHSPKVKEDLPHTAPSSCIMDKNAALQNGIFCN
# S1P4 antag: S1P4 receptor antagonists, primary screen, cell-based; 220,000 compounds, 0.26% hits; inhibition, % at 4.98 µM; S1P4-expressing cells, antagonist mode, reporter read-out; in the data active = inhibition above about 29%;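 also: 0% = wells stimulated with agonist and 100% = vehicle wells without agonist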
# KCC2 mod: KCC2 cotransporter modulators, thallium flux, primary screen, cell-based, HEK293 KCC2, FluoZin-2 fluorescence, MLSMR; KCC2 cells, thallium flux FluoZin-2 fluorescence; 190,000 compounds, 2.2% hits; Solute carrier family 12 member 5 (Homo sapiens), Q9H2X9; B-score of Tl+ flux slope (higher = more flux/activation; lower = inhibition) at 10 µM;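 active = thallium flux slope and its plate-corrected score both differing from the plate sample mean at a set confidence after two filtering rounds, in either direction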;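 also: slope of fluorescence scaled to starting intensity during 10 to 20 s after thallium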
# S1P4 ag: S1P4 receptor agonists, primary screen, cell-based. S1P4-expressing cell line, agonist reporter assay. Sphingosine 1-phosphate receptor 4 (Homo sapiens), O95977. activation, % at 4.98 µM. 220,000 compounds, 0.35% hits; in the data active = activation above about 11%;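 also: 0% = DMSO vehicle and 100% = reference agonist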
# RAM inhibit: inhibitors of the yeast RAM network, primary screen, dse1pr::URA3 reporter, 5-FOA selection; S. cerevisiae dse1pr::URA3 reporter, 5-FOA growth OD615, 2 d; analog-sensitive cbk1-as2 kinase mutant strain; inhibition, % at 50 µM; 190,000 compounds, 1.8% hits; AID 868, 2007;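 active = inhibition above a set limit, 3 SD over mean compound inhibition, cut at about 8.4% in these data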;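 also: 0% = DMSO-only wells with no growth and 100% = 10 µM 1-NA-PP1 full growth; inhibition rescues growth on 5-FOA so higher OD means more RAM inhibition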
# Numbers without * were called inactive; nt = no result shown. A selection: hits, their analogues and other compounds. The true share with any hit is near 5.1%.
SMILES,ROMK mod,S1P3 antag,S1P4 antag,KCC2 mod,S1P4 ag,RAM inhibit
O=C(Nc1nnc(CCS(=O)(=O)c2ccc3ccccc3c2)s1)c1ccc([N+](=O)[O-])cc1,0.25,-4,2,0.84,-1,8.4*
Cn1nc(C(=O)Nc2nc3ccccc3[nH]2)c2ccccc2c1=O,nt,-13,-30,0.0074,-1,1
CCn1c(N)c(C(=O)NCc2cccnc2)sc1=S,1,54*,-28,nt,1,1
O=C1CSC(=Nc2ccc(Cl)cc2)N1Cc1cccnc1,nt,5,-3,-0.21,0,nt
O=C(Nc1nnc(-c2cccs2)o1)c1ccc(S(=O)(=O)N2CCOCC2)cc1,0.085,-33,-2,-1.4,-1,2
COc1cc(S(=O)(=O)N(Cc2cccs2)CC2CCCO2)ccc1-n1cnnn1 (centres undefined),nt,36,-5,-0.59,3,4
CCn1c(C(=O)NCCCc2ccccc2)cc2sccc21,-0.36,2,1,-2.5,1,10*
CCN1N=C(C)C=C(c2ccccc2)n2c1nc1ccccc12,-0.075,6,-10,-1.1,0,nt
COC(=O)C1=C(C)N=c2s/c(=C/c3ccoc3)c(=O)n2C1c1ccccc1 (centres undefined),-0.26,nt,-23,-0.6,-2,3
N#CC(C#N)=C1C=CC=CN1/C(=C\c1ccco1)C(=O)c1ccc(-c2ccccc2)cc1,nt,-29,69*,-2.2,-3,2
O=C(Nc1cc(C(F)(F)F)ccc1N1CCCCC1)c1ccc(Br)o1,nt,nt,-7,0.031,1,11*
COc1cccc(C(=O)OCC(=O)NCCc2ccccc2)c1OC,0.02,3,-12,-0.03,0,2
O=C(CSc1nc2ccccc2s1)Nc1ccc(Cl)c(S(=O)(=O)N2CCOCC2)c1,nt,-1,-6,0.45,1,9.9*
COC(=O)CCNCCSc1nnc(-c2ccco2)n1Cc1ccccc1,nt,-5,-6,-0.099,0,nt
CCNC(=S)N(Cc1ccco1)Cc1cc2cc(OCC)ccc2[nH]c1=O,0.18,9,5,-0.41,1,9.7*
Cc1[nH][nH]c(=O)c1C(c1c(C)[nH][nH]c1=O)c1cn(Cc2cccc3ccccc23)c2ccccc12,-2.7*,nt,-5,-3.3,3,4
COc1ccc(Oc2ccc(/C=C/C(=O)c3ccc(O)cc3)cc2[N+](=O)[O-])cc1,-0.52,9,25,1.1,1,11*
CCn1ncc(Br)c1C(=O)N(C)C12CC3CC(CC(C3)C1)C2,-4.5*,15,-11,-0.72,0,1
CCc1ccc(/C=C2\Oc3cc(OS(C)(=O)=O)ccc3C2=O)cc1,nt,-2,-21,-0.5,1,8.5*
O=C(CSc1nc2ccccc2s1)Nc1ccc(N2CCOCC2)c(Cl)c1,nt,1,-29,-0.14,2,5
CCn1c(=S)sc2c(=O)n(-c3ccccc3)c(SC)nc21,0.43,nt,-19,nt,1,3
COc1ccccc1C1CC(c2ccccc2)=NN1S(=O)(=O)c1ccccc1 (centres undefined),nt,4,-11,0.31,2,nt
CCOC(=O)CNC(=O)N1CCCC(CCC(=O)NCc2ccc(F)c(F)c2)C1 (centres undefined),0.093,-10,4,0.36,-2,0
O=C(CSCc1ccccc1)N=Nc1c(O)[nH]c2ccccc12,-0.3,5,-17,8.6*,2,3
COc1ccccc1/C=C/C(=O)OCc1nc2ccccc2c(=O)[nH]1,0.55,-16,-5,-0.69,-1,1
COc1ccc(N(CC(=O)Nc2ccc3c(c2)OCO3)S(=O)(=O)c2ccccc2)cc1,-1,-1,-5,-1.2,-1,4
CCCc1cc(=O)oc2cc(OCc3cccc(OC)c3)c(Cl)cc12,0.4,2,-10,-1.2,1,11*

# High-throughput results from PubChem BioAssay.
